# Measurements as given in PubChem BioAssay (NCATS).
# Results filed as inconclusive are left out. A number with no mark means an inactive call. The source made the active and inactive calls. Calls come from the whole dose curve; as a rule, active = well fitted inhibition curve with a large enough effect; inconclusive = small, poorly fitted or top-dose-only effect; inactive = no such curve, though single readings can be large or run the other way.
# Test: BET inhibitor-based combinations targeting novel dependencies in MECOM-rearranged (r) AML: SET-2 cell line (AID 2202231); note: nearly all actives have a fitted effect of over 35% in size
# Conditions: SET-2 AML cells viability, CellTiter-Glo luminescence, 48 h; viability: active compounds read low, series mostly up to about 46 µM
# From the text: Ecotropic viral insertion site 1 (EVI1) is located on chromosome 3q26.2 as part of the MECOM (MDS and EVI1 complex) locus. Under normal hematopoiesis, EVI1 is a regulator of hematopoietic stem cell maintenance and self-renewal and EVI1 levels decrease as the cells differentiate. In approximately 5-10% of de novo acute myeloid leukemia (AML) EVI1 is aberrantly expressed, including Chromosomal inv(3)(q21;q26.2) or t(3;3)(q21;q26.2) alterations (MECOM-r) that account for about 50% of AML with EVI1 overexpression 31. AMLs with high levels of EVI1 have a poor prognosis and an overall survival time averaging between 10-14 months. EVI1 overexpression confers resistance in leukemia cells, highlighting the need to develop new targeted therapies for EVI1 overexpressing AMLs.
# Here, we performed an unbiased chemical drug screening by evaluating the single agent activity of a collection of 2,480 oncology-focused, approved and investigational drugs (NCATS Mechanism Interrogation Plates, MIPE v5.0) against a panel of seven AML cell lines. These included four MECOM-r cell-lines (AML-191, AML-194, UCSD-AML1 and HNT-34) and three non-MECOM-r AMLs (MV4-11, OCI-AML3 and SET-2). Exploiting the mechanistic redundancy built in the library, we identified target-level sensitivities in MECOM-r AML cells and relative activity as compared to other AML subtypes.
# A collection of 2480 mechanistically annotated dugs (MIPE v5.0) was used to screen four 3q26.2 rearranged AML cell lines and three non-3q26.2 rearranged AML cell lines. This library purposely exploits redundancy by including multiple inhibitors of key onco-targets, while simultaneously encompassing mechanistic diversity, targeting more than 800 distinct mechanisms of action. Briefly, cells were seeded in 5 uL of growth media using a Multidrop Combi dispenser into 1536 well white polystyrene tissue culture treated plates (Corning) at a density of 500cells/well. For each cell-line, for each of the 2480 drugs in MIPE v5.0 library, an 11-point dose curve was generated via a 1536 pin-tool. Plates were incubated for 48 hr at standard incubator conditions, covered by a stainless steel gasketed lid to prevent evaporation. Cell viability was determined by luminescence based, Cell Titer Glo assay (Promega). In detail, 3 uL of Cell Titer Glo were added to each well and plates were incubated at room temperature for 15 min with a stainless-steel lid in place. Luminescence readings were taken using a Viewlux (PerkinElmer) with a 2 s exposure time per plate. Compound dose-response curves were normalized to DMSO and empty well controls on each plate. Quantitative drug activity data from dose-response curves was determined utilizing area Under the Curve (AUC) and Z-transformed AUC (Z-AUC, a mean-centering transformation applied to each individual cell-line screened).
# Potency is the fitted concentration of half-maximal effect.
SMILES,viability,Potency
C[C@H]1COc2c(N3CCN(C)CC3)c(F)cc3c(=O)c(C(=O)O)cn1c23,108%,–
OC[C@H]1OC(O)C[C@@H](O)[C@H]1O (stereo not given in full),110%,–
CC(=O)OCC(CCn1cnc2cnc(N)nc21)COC(C)=O,121%,–
Cc1ccc(NC(=O)c2cccc(N(C)C)c2)cc1NC(=O)c1ccc(O)cc1,90.3%,–
COc1cccc(OC)c1-c1cc(C(=O)NC2(C(=O)O)C3CC4CC(C3)CC2C4)nn1-c1ccnc2cc(Cl)ccc12 (stereo not given),114%,–
N#Cc1ccnc(N2C(=O)CC[C@H]2C(=O)N(c2cncc(F)c2)[C@H](C(=O)NC2CC(F)(F)C2)c2ccccc2Cl)c1,105%,–
O=S(=O)(O)CCS,120%,–
CC1COc2c(N3CCN(C)CC3)c(F)cc3c(=O)c(C(=O)O)cn1c23 (stereo not given),102%,–
Cc1ccc(C(=O)c2cc(O)c(O)c([N+](=O)[O-])c2)cc1,104%,–
Clc1ccc2nsnc2c1NC1=NCCN1,111%,–
CC(=O)O[C@H]1C[C@@H]2CC[C@H]3[C@H]4C[C@H]([N+]5(C)CCCCC5)[C@@H](OC(C)=O)[C@@]4(C)CC[C@@H]3[C@@]2(C)C[C@H]1[N+]1(C)CCCCC1,114%,–
CCCS(=O)(=O)Nc1ccc(F)c(C(=O)c2c[nH]c3ncc(Cl)cc23)c1F,–,16.6 µM (active)
c1ccc2c(CCNc3ccc(Nc4ccncc4)cc3)c[nH]c2c1,–,10.5 µM (active)
C[C@@H](NCc1cc2ccccc2[nH]1)c1cccc2ccccc12,–,16.6 µM (active)
COc1ccc(C2CNC(=O)C2)cc1OC1CCCC1 (stereo not given),119%,–
Cc1cnc(Nc2ccc(F)cc2Cl)nc1-c1c[nH]c(C(=O)N[C@H](CO)c2cccc(Cl)c2)c1,–,23.5 µM (active)
Cc1cc(-c2cc(OC(=O)c3ccccc3)ccc2Cl)cc2nnc(Nc3ccc(OCCN4CCCC4)cc3)nc12,115%,–
CCC(C)SSc1ncc[nH]1 (stereo not given),–,11.8 µM (active)
COc1nc(C)cnc1NS(=O)(=O)c1cccnc1-c1ccc(-c2nnco2)cc1,115%,–
NCCCC(N)(C(=O)O)C(F)F (stereo not given),102%,–

SMILES,viability,Potency
O=C(Nc1ncc(-c2cc(C(F)F)nn2-c2c(Cl)cccc2Cl)s1)C1CC1,–,1.05 µM (active)
CC(=O)NC[C@H]1CN(c2ccc(N3CCOCC3)c(F)c2)C(=O)O1,105%,–
O=C(O)CCNC(=O)c1ccc(N=Nc2ccc(O)c(C(=O)O)c2)cc1,118%,–
O=C(NCC1CCCCN1)c1cc(OCC(F)(F)F)ccc1OCC(F)(F)F (stereo not given),112%,–
CN(C)C/C=C/C(=O)Nc1cccc(C(=O)Nc2cccc(Nc3ncc(Cl)c(-c4c[nH]c5ccccc45)n3)c2)c1,–,1.05 µM (active)
CNC(=O)CN1CCC(Oc2cc3c(Nc4cccc(Cl)c4F)ncnc3cc2OC)CC1,107%,–
O=C(/C=C/N1C[C@H]2C[C@@H]1CN2c1ccccn1)c1ccccc1O,–,0.372 µM (active)
COc1ccc([C@@H]2Sc3ccccc3N(CCN(C)C)C(=O)[C@@H]2OC(C)=O)cc1,101%,–
N#Cc1ccnc(Nc2cc(C3CCN(C4COC4)CC3)cc(N3CCC(F)(F)C3)n2)c1,–,3.72 µM (active)
Nc1nc2ccc(OC(F)(F)F)cc2s1,89.4%,–
Nc1ccc(/C=C/C(=O)NCc2cc3cc(-c4ccc(C(=O)N5CCC(F)(F)CC5)cc4)cc(-c4ccc(F)cc4)c3o2)cn1,104%,–
c1cc(-c2cnn3cc(-c4ccc(OCCN5CCCCC5)cc4)cnc23)ccn1,–,8.33 µM (active)
NC12CC3CC(CC(C3)C1)C2,106%,–
COc1cc(N2CCN(C)CC2)ccc1Nc1nccc(-c2cn(C)c3cnccc23)n1,–,20.9 µM (active)
Cn1ncnc1[C@H]1c2n[nH]c(=O)c3cc(F)cc(c23)N[C@@H]1c1ccc(F)cc1,–,3.72 µM (active)
COc1cc2c(cc1OC)[C@@H]1C(=O)c3ccc4c(c3O[C@@H]1CO2)C=CC(C)(C)O4,–,13.2 µM (active)
CC[C@@H](C)Nc1cc(C(=O)NC2CC3CCC(C2)N3c2ccc(C(=O)C3CC3)cn2)c(C)cc1C(N)=O (stereo not given in full),–,0.132 µM (active)
C[C@@H](NCCCc1cccc(C(F)(F)F)c1)c1cccc2ccccc12,–,23.5 µM (active)
COc1cc2c(Oc3ccc(NC(=O)C4(C(=O)Nc5ccc(F)cc5)CC4)cc3F)ccnc2cc1OCCCN1CCOCC1,–,23.5 µM (active)
CCCC1OC2C[C@@H]3[C@H]4CCC5=CC(=O)C=C[C@]5(C)[C@H]4C(O)C[C@]3(C)[C@]2(C(=O)CO)O1 (stereo not given in full),98.3%,–
